Screening results deposited in PubChem by several laboratories.
APP 5UTR inh: inhibitors of APP translation via 5'UTR reporter, primary screen, APP 5'UTR luciferase, SH-SY5Y cells | inhibition, % at 2 µM | actives 0.82% (n = 190,000) | SH-SY5Y APP 5'UTR-luciferase reporter, luminescence | AID 1285, 2008;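 active = inhibition above a set limit, derived from the sample mean plus 3 SD, cut at about 45% in these data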
IEC-6 tox: cytotoxicity in IEC-6 intestinal epithelial cells, primary screen, cytotoxicity control for KLF5 inhibitor project, cell-based, luminescence. IEC-6 cytotoxicity, luminescence viability. inhibition, % at 5 µM. actives 0.78% (n = 290,000). AID 1825, 2009; in the data active = inhibition above about 22%;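 note: 0% = plate median of test compound wells and 100% = cytotoxic reference compound wells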
BaF3 parental: parental Ba/F3 cell viability inhibition, counter-screen for JAK2V617F inhibitor project, murine pro-B, CellTiter-Glo luminescence | CellTiter-Glo ATP luminescence | inhibition, % at 5.6 µM | actives 1.1% (n = 220,000);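 active = inhibition above a per-campaign cutoff, the mean inhibition of all tested compounds plus 3 SD, cut at about 27% in these data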;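 note: 0% = DMSO wells and 100% = JAK Inhibitor I control wells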
KLF5 inhibitor: KLF5 expression inhibitors, primary screen, DLD-1 cells, luminescence. DLD-1 KLF5 promoter-luciferase reporter. inhibition, % at 5 µM. actives 0.23% (n = 290,000). AID 1700, 2009;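 active = inhibition above a per-plate limit of that plate's mean compound inhibition plus 3 SD, cut at about 60% in these data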;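 note: 0% = DMSO wells and 100% = LY294002 at 200 µM; higher means less KLF5 promoter-driven luciferase light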
Ba/F3 V617F tox: reduced viability of JAK2V617F-dependent Ba/F3 cells, primary screen, JAK2V617F inhibitor project, cell-based, Ba/F3 EpoR-JAK2V617F, luminescence. actives 1.1% (n = 220,000). inhibition, % at 5.6 µM. ATP luminescence;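 active = inhibition above the campaign mean plus 3 SD over all tested compounds, cut at about 24% in these data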;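 note: cytokine-independent growth of Ba/F3 cells driven by EpoR plus mutant JAK2; 0% = DMSO-treated cells and 100% = JAK inhibitor I control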
* marks the source's active call; other numbers are inactive results; x = not tested or not shown. The list is not random: actives were taken first. Their share in the collection is about 1.8%.

SMILES	APP 5UTR inh	IEC-6 tox	BaF3 parental	KLF5 inhibitor	Ba/F3 V617F tox
COC(=O)Nc1nc2ccc(-c3n[nH]c(=O)c4ccccc34)cc2[nH]1	55.1*	-3.6	2.9	-25.4	-3.3
COC(=O)c1ccc(-c2n[nH]c(=O)c3ccccc23)cc1	23.8	-3.1	1.9	-8.0	-1.2
COc1ccc(/C=N/NC(=O)c2[nH]c3ccc(Br)cc3c2-c2ccccc2)c(C(=O)O)c1OC	x	0.4	0.4	2.8	-3.9
CCc1cccc(N(C(=O)c2csnn2)C(C(=O)NC2CCCCC2)c2ccncc2)c1 (stereo not drawn)	x	-0.4	x	-5.8	x
COc1ccccc1NC(=O)CCS(=O)(=O)c1cc2c(cc1Cl)NC(=O)CO2	x	-12.6	x	-45.0	x
Nc1nonc1C(=O)NCCNCc1cc(Br)ccc1OCc1ccccc1F	-3.5	12.1	50.8*	-21.9	23.8*
CCN1/C(=C/C=C/C=C/c2sc3ccccc3[n+]2CC)Sc2ccccc21	82.3*	4.7	48.2*	-7.6	50.9*
CCCCCCN1C=CC(=C2C(=O)c3ccccc3C2=O)C=C1	-48.4	5.2	10.8	-91.7	4.7
Cc1ccc(NC(=O)Nc2ccon2)cc1	x	0.1	x	-82.2	x
CCCCC(=O)Oc1c(S(=O)(=O)c2ccccc2)c(C)nn1C(C)(C)C	x	4.0	x	6.7	x
CCN(C(=S)NCCOC)c1cccc2ccccc12	1.3	2.4	26.7*	-15.2	32.4*
Cc1ccc(-n2c(-c3ccccc3)c[n+]3c2CCC3)cc1	-1.0	3.6	68.0*	-2.3	76.8*
Cc1ccc(S(=O)(=O)Nc2ccc(Br)cc2C(NCC(=O)O)c2ccccc2)cc1 (stereo not drawn)	-10.6	3.6	-0.8	30.9	-0.5
CS(=O)(=O)Nc1cccc(C2=NN(C(=O)c3ccco3)C(c3ccco3)C2)c1 (stereo not drawn)	x	-1.3	x	-16.9	x
COc1ccc(CCn2nnc(-c3ccc(NC(C)=O)c(Cl)c3)n2)cc1	-4.4	-5.7	59.1*	-2.8	-2.8
CCn1c(C)[n+](CC(O)COCC2CC=CCC2)c2ccccc21 (stereo not drawn)	4.2	-3.4	40.6*	-15.6	26.6*
N#Cc1cccc(NC(=S)Nc2ccccc2)c1	-15.7	2.6	0.3	-22.4	0.4
Cc1sc2ncnc(N3CCN(CCOc4ccc(Cl)cc4)CC3)c2c1C	3.1	5.7	31.3*	-5.5	11.2
Cc1ccc(CN(C)C(=O)c2cc(COc3cccc(C(F)(F)F)c3)on2)o1	x	7.7	x	-16.0	x
Cc1[nH]n(C(N)=S)c(=O)c1N=Nc1cccc(C(F)(F)F)c1	x	1.7	x	-139.4	x
O=C(CCn1nc(-c2ccc(Cl)cc2)c2ccccc2c1=O)Nc1cccnc1	21.7	0.8	9.8	-0.1	-1.9
Cc1ccc(-n2[nH]c(C)c(/C=N/c3ccccn3)c2=O)cc1	-12.4	14.4	16.0	-30.3	10.9
Cc1c(NC(=O)c2cc3nc(-c4ccc(Br)cc4)cc(C(F)(F)F)n3n2)c(=O)n(-c2ccccc2)n1C	11.6	3.4	93.6*	-3.4	1.6
COc1ccc(OC)c(S(=O)(=O)Nc2cc(OC)c(Cl)cc2OC)c1	6.6	-8.8	3.3	-18.3	-1.0
CCOC(=O)C1=C(O)C(=O)N(Cc2ccccc2)CC1	0.3	0.4	7.8	-10.9	6.7
SMILES	APP 5UTR inh	IEC-6 tox	BaF3 parental	KLF5 inhibitor	Ba/F3 V617F tox
Cc1ccc(-n2nnnc2-c2cccc(C)c2)cc1	3.7	-5.6	0.9	-30.8	-1.4
C/C(=C\C(=O)c1ccc(Cl)cc1)Nc1ccc(N2CCOCC2)cc1	-9.2	6.4	28.2*	0.4	33.3*
Cc1ccc(CSc2ccc(-c3cccs3)nn2)cc1	-65.7	-0.5	-1.0	-17.2	-1.0
CCOc1ccc(NS(=O)(=O)c2cc(NC(=O)c3ccc(C)cc3)ccc2Cl)cc1	87.0*	55.9*	70.1*	48.0	80.3*
Cc1ccc(/C=N/NC(=O)c2cc(-c3cccnc3)nc3ccccc23)cc1	68.5*	5.2	2.8	-5.7	3.4
COc1ccccc1NS(=O)(=O)c1ccc2ccccc2c1	x	-7.2	x	-9.1	x
O=C(Nc1ccc(Cl)cc1)Nc1ccc(N2CCCC2)c(S(=O)(=O)Nc2ccccc2Cl)c1	4.1	4.1	37.4*	-24.7	52.6*
NC(=O)CCn1ccc2ccccc21	-22.6	-2.7	6.6	-40.7	0.4
O=C(COC(=O)[C@@H]1CC(O)CN1S(=O)(=O)c1ccc2c(c1)OCCO2)Nc1ccccc1F (stereo partly drawn)	-27.9	-2.1	9.2	-36.1	-2.3
Cn1c(CC(=O)Nc2ccccc2Cl)nnc1SCC(=O)Nc1nncs1	x	-0.7	x	-16.0	x
